# Hit rate of the full screen: of about 3,200 compounds, about 300 (9.4%) showed activity. The full list was thinned out, with actives kept by preference. Values without a mark were called inactive.
# Test system: A673/TR/shEF
# Test: cell viability (LOESS-normalised, relative to median of negative controls) (log2 ratio); higher = more viable cells (less compound effect), active = hit call of the paper (over 3 MAD below the median)
# Details: treatment time: 72 h
# Method in brief: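 Doxycycline, present or absent from 24 h before compounds, was used to induce EWS-FLI1 shRNA knockdown in A673/TR/shEF Ewing sarcoma cells at 1,500 per well in 384-well plates. Cells then received library compounds at two or more concentrations, or DMSO controls, for three days. Viability was measured by CellTiter-Glo luminescence on an Envision reader, and per-plate LOESS correction, division by the negative-control median and log2 transformation followed.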
# [1] = 0.25 µM, library screen: screen1, EWS-FLI1 expression: high (no doxycycline)
# [2] = 0.25 µM, library screen: screen1, EWS-FLI1 expression: low (doxycycline-induced shRNA knockdown)
# [3] = 2.5 µM, library screen: screen1, EWS-FLI1 expression: high (no doxycycline)
# [4] = 2.5 µM, library screen: screen1, EWS-FLI1 expression: low (doxycycline-induced shRNA knockdown)
# [5] = 0.103 µM, library screen: screen3, EWS-FLI1 expression: high (no doxycycline)
# [6] = 0.103 µM, library screen: screen3, EWS-FLI1 expression: low (doxycycline-induced shRNA knockdown)
# [7] = 0.308 µM, library screen: screen3, EWS-FLI1 expression: high (no doxycycline)
# [8] = 0.308 µM, library screen: screen3, EWS-FLI1 expression: low (doxycycline-induced shRNA knockdown)
# [9] = 0.926 µM, library screen: screen3, EWS-FLI1 expression: high (no doxycycline)
# [10] = 0.926 µM, library screen: screen3, EWS-FLI1 expression: low (doxycycline-induced shRNA knockdown)
# [11] = 2.8 µM, library screen: screen3, EWS-FLI1 expression: high (no doxycycline)
# [12] = 2.8 µM, library screen: screen3, EWS-FLI1 expression: low (doxycycline-induced shRNA knockdown)
# [13] = 8.3 µM, library screen: screen3, EWS-FLI1 expression: high (no doxycycline)
# [14] = 8.3 µM, library screen: screen3, EWS-FLI1 expression: low (doxycycline-induced shRNA knockdown)
# [15] = 25 µM, library screen: screen3, EWS-FLI1 expression: high (no doxycycline)
# [16] = 25 µM, library screen: screen3, EWS-FLI1 expression: low (doxycycline-induced shRNA knockdown)
structure (smiles),measurement,setting,value
Cc1ccc(C(=O)NCc2ccc3c(c2)OCO3)cc1,cell viability (log2),[1],0.0742
same,cell viability (log2),[2],-0.0061
same,cell viability (log2),[3],0.0676
same,cell viability (log2),[4],0.0498
COc1ccccc1/C=C1\SC(=S)N(C2CCS(=O)(=O)C2)C1=O (centres undefined),cell viability (log2),[1],0.0633
same,cell viability (log2),[2],0.0907
same,cell viability (log2),[3],0.0733
same,cell viability (log2),[4],0.0539
COc1ccc(OC)c(CN2CCN(Cc3cccnc3)CC2)c1,cell viability (log2),[1],0.114
same,cell viability (log2),[2],0.038
same,cell viability (log2),[3],0.0976
same,cell viability (log2),[4],-0.0472
N/C(=N/c1nc2ccccc2o1)NC(=O)Nc1ccccc1,cell viability (log2),[1],0.05
same,cell viability (log2),[2],0.11
same,cell viability (log2),[3],0.0784
same,cell viability (log2),[4],0.171
NCC1COc2ccccc2O1 (centres undefined),cell viability (log2),[1],0.104
same,cell viability (log2),[2],-0.0116
same,cell viability (log2),[3],0.0686
same,cell viability (log2),[4],0.0513
COc1cccc(C=CC(=O)O)c1C(C)C,cell viability (log2),[1],0.0613
same,cell viability (log2),[2],0.0863
same,cell viability (log2),[3],0.0736
same,cell viability (log2),[4],0.0985
CCC(=O)OC1[C@@H]2CC3=C4CC(=O)O[C@@H](c5ccoc5)[C@]4(C)CCC3[C@@](C)(C2=O)[C@@H](CC(=O)OC)C1(C)C (some centres undefined),cell viability (log2),[1],0.0873
same,cell viability (log2),[2],-0.00184
same,cell viability (log2),[3],0.0649
same,cell viability (log2),[4],0.122
NCCC(=O)N[C@@H](Cc1cnc[nH]1)C(=O)O,cell viability (log2),[1],0.026
same,cell viability (log2),[2],0.0201
same,cell viability (log2),[3],0.0679
same,cell viability (log2),[4],0.084
O=C(O)C[C@H](O)C[C@H](O)/C=C/c1c(C2CC2)nc2ccccc2c1-c1ccc(F)cc1,cell viability (log2),[5],0.0626
same,cell viability (log2),[6],-0.0656
same,cell viability (log2),[7],-0.114
same,cell viability (log2),[8],-0.0155
same,cell viability (log2),[9],-0.533 (active)
same,cell viability (log2),[10],-0.345 (active)
same,cell viability (log2),[11],-1.53 (active)
same,cell viability (log2),[12],-0.986 (active)
same,cell viability (log2),[13],-2.09 (active)
same,cell viability (log2),[14],-1.25 (active)
same,cell viability (log2),[15],-3.51 (active)
same,cell viability (log2),[16],-3.56 (active)
CC(C)n1c(/C=C/C(O)CC(O)CC(=O)O)c(-c2ccc(F)cc2)c2ccccc21 (centres undefined),cell viability (log2),[5],0.107
same,cell viability (log2),[6],0.0332
same,cell viability (log2),[7],0.201
same,cell viability (log2),[8],0.108
same,cell viability (log2),[9],0.169
same,cell viability (log2),[10],0.0801
same,cell viability (log2),[11],0.0218
same,cell viability (log2),[12],-0.0661
same,cell viability (log2),[13],-0.668 (active)
same,cell viability (log2),[14],-0.538 (active)
same,cell viability (log2),[15],-2.7 (active)
same,cell viability (log2),[16],-1.87 (active)
CC(C)c1c(C(=O)Nc2ccccc2)c(-c2ccccc2)c(-c2ccc(F)cc2)n1CC[C@@H](O)C[C@@H](O)CC(=O)O,cell viability (log2),[1],0.091
same,cell viability (log2),[2],0.0242
same,cell viability (log2),[3],0.147
same,cell viability (log2),[4],-0.0132
O=C1O[C@H]([C@@H](O)CO)C([O-])=C1[O-].[Ca+2],cell viability (log2),[1],0.0808
same,cell viability (log2),[2],0.0736
same,cell viability (log2),[3],0.131
same,cell viability (log2),[4],0.127
